Assay results taken from ChEMBL document CHEMBL3988442, “University of Dundee, Small-Polar-MMV Screening Library” (2021).

What follows are molecules tested against T1, Aspartate--tRNA(Asp/Asn) ligase (Mycobacterium tuberculosis (strain ATCC 25618 / H37Rv)) (UniProt P9WFW3) (assay: Assay for Asp RNA synthetase-1 from Mycobacterium tuberculosis). Conditions: 30 µM.
T1 sequence (whole entry): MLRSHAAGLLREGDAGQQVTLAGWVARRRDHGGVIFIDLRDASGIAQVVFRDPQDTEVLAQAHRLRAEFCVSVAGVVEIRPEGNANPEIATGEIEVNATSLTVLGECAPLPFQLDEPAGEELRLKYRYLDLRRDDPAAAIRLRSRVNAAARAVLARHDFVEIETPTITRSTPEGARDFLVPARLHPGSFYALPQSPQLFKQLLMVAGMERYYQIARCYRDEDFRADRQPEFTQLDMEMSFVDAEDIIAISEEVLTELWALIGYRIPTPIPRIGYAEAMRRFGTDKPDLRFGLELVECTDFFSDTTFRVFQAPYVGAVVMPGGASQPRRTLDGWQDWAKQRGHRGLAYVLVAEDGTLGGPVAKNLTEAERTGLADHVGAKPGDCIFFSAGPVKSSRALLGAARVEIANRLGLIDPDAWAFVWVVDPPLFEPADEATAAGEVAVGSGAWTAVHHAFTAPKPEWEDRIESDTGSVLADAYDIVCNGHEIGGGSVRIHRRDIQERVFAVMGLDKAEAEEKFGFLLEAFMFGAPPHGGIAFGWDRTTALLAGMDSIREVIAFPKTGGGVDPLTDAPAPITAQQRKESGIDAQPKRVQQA
Format: functional
Parameters: scale not given: direction of the effect not stated beside the values

| Compound | Percent Effect |
| --- | --- |
| COc1cccc(C2CC(=O)Nc3nc(N)sc32)c1OC (stereo not given) | 65.3% |
| Cc1nc(C)n(CC2CCCN2CCc2cccs2)n1 (stereo not given) | -0.678% |
| Cc1cc(F)ccc1CNCCn1cccn1 | -3.06% |
| CNS(=O)(=O)Cc1ccc(CNC(=O)c2cccc(C)n2)cc1 | -1.85% |
| CC(OCC(F)(F)F)C(=O)N1CCCCC1 (stereo not given) | 1.09% |
| CN(c1ccncn1)C1CC2(CCN(C(=O)c3ccsc3)C2)C1 (stereo not given) | -8.13% |
| COc1ccccc1CN(C)C(=O)c1cc(CN2CCC(O)CC2)on1 | 3.59% |
| CNc1cc(N2CCCC2CNCc2c[nH]nc2C(C)(C)C)ncn1 (stereo not given) | 1.25% |
| O=c1ccc(-c2cccs2)nn1CN1CCN(Cc2ccccc2)CC1 | -1.1% |
| NS(=O)(=O)N1CCc2ccc(NC(=O)Cc3ccc(F)cc3)cc21 | -5.84% |
| Cc1cc(C(=O)NCC2COCc3c(C)nnn3C2)no1 (stereo not given) | 2.38% |
| c1ccc(-n2nnnc2CN2CCCC(Cn3cncn3)C2)cc1 (stereo not given) | 2.98% |
| CN(CC1COc2ccccc2O1)C(=O)NCCCn1ccnc1 (stereo not given) | -0.767% |
| CCCNC(=O)Cn1nc(C(C)C)c2cnn(C(C)(C)C)c2c1=O | -6.33% |
| N#Cc1cc(NC(=O)C2CC=CC2)ccc1N1CCC(O)CC1 | -1.55% |
| CCN1CC2(CC1=O)CN(Cc1cnn(C)c1)CCN(C(=O)C(C)C)C2 (stereo not given) | -1.53% |
| CCc1nc(NCCCn2cccn2)c2c(n1)c(C)nn2C | -0.755% |
| COCC(O)CNC(=O)c1coc(COc2ccc3sc(C)nc3c2)n1 (stereo not given) | 5.55% |
| Cc1noc(C(C)C)c1C(=O)NCc1cc(F)cc(F)c1 | -4.07% |
| Cc1nccn1-c1cc(CNC(=O)c2ccccn2)ccn1 | 8.28% |

| Compound | Percent Effect |
| --- | --- |
| O=C(c1cccc2[nH]ncc12)N1CCCC1c1noc(C2CC2)n1 (stereo not given) | -4.54% |
| CNC(=O)N1CC[C@@H]2CN(Cc3cccnc3)S(=O)(=O)[C@@H]2CC1 | 1.91% |
| O=C(C1CC1)N1CCN(Cc2coc(-c3ccc(Cl)cc3)n2)CC1 | -1.18% |
| CN1CCN(C[C@@H]2CN(C(=O)c3ccccc3C#N)C[C@@H]2CO)CC1 | -1.09% |
| COC(=O)c1cccc(OCCn2nc(-c3cccs3)oc2=O)c1 | 3.9% |
| O=C(NCCOc1ccc(F)c(F)c1)NCc1cccc(CO)c1 | 0.257% |
| Cc1cccc(CN2CCC3(CCCN(C(=O)NC4CC4)C3)C2=O)n1 (stereo not given) | 6.63% |
| Cc1noc(C(C)C)c1C(=O)NCCCOC(C)C | 2.01% |
| CCC(=O)Nc1nnc(CCOc2cccc(OC)c2)s1 | -4.27% |
| CN(CCc1ccccn1)S(=O)(=O)N1CCCC1c1ccco1 (stereo not given) | 2.3% |
| OCCn1nccc1C1CCN(CCCOc2ccc(F)cc2)CC1 | 1.85% |
| CC(C)n1ccnc1CN1CCCN(C(=O)COC2CCCC2)CC1 | -1.67% |
| Cc1nc(-c2nnc[nH]2)sc1C(=O)N(Cc1cccnc1)C1CC1 | -2.72% |
| CCc1nc(CNCC2CCCN2c2cc(NC)ncn2)cs1 (stereo not given) | -0.456% |
| Cc1nc(C)n(CC2CCCCN2CC(=O)NC2CCOCC2)n1 (stereo not given) | -4.37% |
| N#Cc1cccc(SCCS(N)(=O)=O)c1 | 0.306% |
| Cc1cn2c(n1)CCC(NC(=O)c1ccc(CS(C)(=O)=O)cc1)C2 (stereo not given) | -0.233% |
| CN(C)c1cc2c(nn1)CCN(C(=O)Cc1noc3ccccc13)C2 | 0.589% |
| CC(C)OCCOCc1cccc(NC(=O)NCc2ccccn2)c1 | 8.32% |
| Cn1ncc2c(=O)[nH]c(CN3CCC(Cc4ccccc4)CC3)nc21 | -5.37% |

Each molecule was assayed against Shiga toxin 2 (Escherichia coli O157:H7) (UniProt P09385+P09386) (assay: E. coli 0.157:H7 Shiga Toxin SOP - stx2 screening assay). Conditions: 30 µM.
Format: functional
Parameters: scale not given: direction of the effect not stated beside the values

| Compound | Percent Effect |
| --- | --- |
| COc1cccc(C2CC(=O)Nc3nc(N)sc32)c1OC (stereo not given) | -20% |
| Cc1nc(C)n(CC2CCCN2CCc2cccs2)n1 (stereo not given) | -28.6% |
| Cc1cc(F)ccc1CNCCn1cccn1 | 13% |
| CNS(=O)(=O)Cc1ccc(CNC(=O)c2cccc(C)n2)cc1 | -5.04% |
| CC(OCC(F)(F)F)C(=O)N1CCCCC1 (stereo not given) | -2.39% |
| CN(c1ccncn1)C1CC2(CCN(C(=O)c3ccsc3)C2)C1 (stereo not given) | -32.2% |
| COc1ccccc1CN(C)C(=O)c1cc(CN2CCC(O)CC2)on1 | -16.2% |
| CNc1cc(N2CCCC2CNCc2c[nH]nc2C(C)(C)C)ncn1 (stereo not given) | -11.5% |
| O=c1ccc(-c2cccs2)nn1CN1CCN(Cc2ccccc2)CC1 | 9.12% |
| NS(=O)(=O)N1CCc2ccc(NC(=O)Cc3ccc(F)cc3)cc21 | -15% |
| Cc1cc(C(=O)NCC2COCc3c(C)nnn3C2)no1 (stereo not given) | -17.1% |
| c1ccc(-n2nnnc2CN2CCCC(Cn3cncn3)C2)cc1 (stereo not given) | 6.15% |
| CN(CC1COc2ccccc2O1)C(=O)NCCCn1ccnc1 (stereo not given) | 11.4% |
| CCCNC(=O)Cn1nc(C(C)C)c2cnn(C(C)(C)C)c2c1=O | 8.81% |
| N#Cc1cc(NC(=O)C2CC=CC2)ccc1N1CCC(O)CC1 | -9.47% |
| CCN1CC2(CC1=O)CN(Cc1cnn(C)c1)CCN(C(=O)C(C)C)C2 (stereo not given) | -10.1% |
| CCc1nc(NCCCn2cccn2)c2c(n1)c(C)nn2C | -14.3% |
| COCC(O)CNC(=O)c1coc(COc2ccc3sc(C)nc3c2)n1 (stereo not given) | -20% |
| Cc1noc(C(C)C)c1C(=O)NCc1cc(F)cc(F)c1 | 14.2% |
| Cc1nccn1-c1cc(CNC(=O)c2ccccn2)ccn1 | -3.43% |

| Compound | Percent Effect |
| --- | --- |
| O=C(c1cccc2[nH]ncc12)N1CCCC1c1noc(C2CC2)n1 (stereo not given) | 0.232% |
| CNC(=O)N1CC[C@@H]2CN(Cc3cccnc3)S(=O)(=O)[C@@H]2CC1 | -0.136% |
| O=C(C1CC1)N1CCN(Cc2coc(-c3ccc(Cl)cc3)n2)CC1 | 7.92% |
| CN1CCN(C[C@@H]2CN(C(=O)c3ccccc3C#N)C[C@@H]2CO)CC1 | -8.04% |
| COC(=O)c1cccc(OCCn2nc(-c3cccs3)oc2=O)c1 | 25% |
| O=C(NCCOc1ccc(F)c(F)c1)NCc1cccc(CO)c1 | -6.88% |
| Cc1cccc(CN2CCC3(CCCN(C(=O)NC4CC4)C3)C2=O)n1 (stereo not given) | -5.22% |
| Cc1noc(C(C)C)c1C(=O)NCCCOC(C)C | -6.05% |
| CCC(=O)Nc1nnc(CCOc2cccc(OC)c2)s1 | 5.93% |
| CN(CCc1ccccn1)S(=O)(=O)N1CCCC1c1ccco1 (stereo not given) | 32.1% |
| OCCn1nccc1C1CCN(CCCOc2ccc(F)cc2)CC1 | 4.26% |
| CC(C)n1ccnc1CN1CCCN(C(=O)COC2CCCC2)CC1 | -3.07% |
| Cc1nc(-c2nnc[nH]2)sc1C(=O)N(Cc1cccnc1)C1CC1 | 7.27% |
| CCc1nc(CNCC2CCCN2c2cc(NC)ncn2)cs1 (stereo not given) | -5.66% |
| Cc1nc(C)n(CC2CCCCN2CC(=O)NC2CCOCC2)n1 (stereo not given) | -17.4% |
| N#Cc1cccc(SCCS(N)(=O)=O)c1 | -7.47% |
| Cc1cn2c(n1)CCC(NC(=O)c1ccc(CS(C)(=O)=O)cc1)C2 (stereo not given) | -16.5% |
| CN(C)c1cc2c(nn1)CCN(C(=O)Cc1noc3ccccc13)C2 | -8.79% |
| CC(C)OCCOCc1cccc(NC(=O)NCc2ccccn2)c1 | -20.3% |
| Cn1ncc2c(=O)[nH]c(CN3CCC(Cc4ccccc4)CC3)nc21 | 0.0557% |
